# Results from ChEMBL document CHEMBL4513216, “Probing the Open Global Health Chemical Diversity Library for Multistage-Active Starting Points for Next-Generation Antimalarials” (ACS Infect Dis, 2020).
# In all, about 69,000 compounds went through this assay and about 8,600 (12%) showed an effect of 50% or more. The entries come from a sample that favours strong results as a whole.
# System: Plasmodium berghei
# Assay: Screen against P. berghei liver stage (PbLuc), transformed with Luciferase, at 10uM
# Assay type: functional, HepG2
# Details: tested at 10 uM
row,Structure (SMILES),INHIBITION [%]
1,CC(C)Cn1cncc1-c1nc2c([nH]1)CC(C)(C)CNC2=O,-109
2,CN1CCOC(CN(C(=O)CCc2ccco2)c2nccs2)C1 (centres undefined),43.3
3,CCNc1cc2c(nn1)CCN(C(=O)c1ccc(-n3cnnc3)cc1)C2,19.6475
4,CN(C)c1cccc(C(=O)N2CCn3c(nnc3C3CC3)C2)c1,25.4
5,CN(C)CCN1CCO[C@H]2CCN(C(=O)c3cccs3)CC[C@@H]21,54.1
6,COc1coc(CN2CCCC(CCc3c(F)cccc3F)C2)cc1=O (centres undefined),56.3
7,COCCn1nc(C(=O)N(C)Cc2cccnc2)ccc1=O,6.72
8,N#CCSCCCN1CCN(C(=O)c2ccccc2F)CC1,69.7
9,CN(C)C1COC2(CCN(Cc3ccncc3)CC2)C1 (centres undefined),29.9
10,c1cncc(OCCNC2Cc3ccccc3C2)c1,39.7
11,CC(C)c1cc(NC(=O)CN2CCn3c(nnc3C3CC3)C2)on1,7.5
12,O=C(NCCNc1ncccn1)N1CCCC1c1ccc(F)cc1 (centres undefined),6.11
13,CCC(C(=O)NCC1CCN(c2ccncc2)CC1)N(C)C (centres undefined),34.9
14,Cc1ncsc1C(=O)NCCn1nc(C2CCNC2)c2cccnc21 (centres undefined),38.7
15,Cc1cnc(C2CCCN(C(=O)c3c[nH]c(=O)[nH]c3=O)C2)s1 (centres undefined),38.2
16,CNC(=O)[C@@H]1C[C@@H](N)CN1C(=O)CCSCc1ccccc1,-15.1
17,Cc1noc(C2CCCN(C(=O)CCCNc3ncccn3)C2)n1 (centres undefined),8.535
18,CCn1nc(Br)nc1Sc1ccccc1NC(C)=O,12.4
19,CNS(=O)(=O)c1ccc(CCC(=O)NCc2cccc(OC)c2)cc1,-74.6
20,COc1ncnc2c1CCN(Cc1cccs1)CC2,-0.804
21,Cc1cc(CN2CCN(CC(O)c3ccc(Cl)cc3)CC2)no1 (centres undefined),9.14
22,COCCOc1ccnc(-c2noc([C@@H]3CCCN3CC(C)C)n2)c1,-15.6
23,c1cnc(N2CC3(CCN(Cc4cccnc4)C3)C2)nc1,13.7

row,Structure (SMILES),INHIBITION [%]
1,CCn1cc(S(=O)(=O)N2CCN(S(=O)(=O)c3ccc(Br)s3)CC2)c(C)n1,24.2
2,Cc1nc(CN2CCCC(N(C)CCc3ccncc3)C2)no1 (centres undefined),25.7
3,CNC(=O)C1CN(Cc2c[nH]cn2)CCN(C2CCOCC2)C1 (centres undefined),25.6
4,CCS(=O)(=O)CCNC1CCN(c2nc3ccc(Cl)cc3s2)CC1,85.2
5,COc1ccc(CNc2cc(-c3nc(C)no3)ccn2)c(OC)c1,6.61
6,COc1cccc(N2CCN(Cc3nccn3C(C)C)CC2=O)c1,59.5
7,COc1ccc(NC(C)C(=O)N2CCN(c3ncccn3)CC2)cn1 (centres undefined),29.2
8,CC(C)Nc1nc(N2CCCC2)nc2c1CN(C(C)C)CC2,61.8
9,CC(=O)N1CCC(c2ncc3c(n2)CCN(C(=O)c2ccccc2)C3)C1 (centres undefined),1.5
10,CN1C(=O)c2cccc(NC(=O)c3ccc4c(c3)OCCO4)c2C1=O,8.46
11,Cc1ncsc1CCN(C)C(=O)c1ccc(Cn2cnnn2)cc1,-0.448
12,CCNC(=O)[C@@H]1C[C@@H](N)CN1Cc1ccc(Sc2ccc(C)cc2)o1,77.7
13,CS(=O)(=O)NC1CC2(CCN(CCF)CC2)Oc2ccccc21 (centres undefined),12.5
14,Cc1cc(C)n(CC2CN(CC(=O)NCc3cccs3)CCO2)n1 (centres undefined),18.933
15,N#Cc1ccnc(N2CCC(NCCN3CCCC3)CC2)c1,57.3
16,Cc1ccc2c(n1)N(CCn1cccn1)CCN(C1CCOCC1)C2,-77.4
17,COc1ccc(CN(C)[C@@H]2COC[C@H]2c2ccc(F)cc2)c(OC)c1,59.9
18,Cc1noc(-c2ccc(N(C)Cc3nccs3)nc2)n1,1.79
19,CCCC(=O)N1CCCCC1C(=O)Nc1ccc(-c2nnc[nH]2)cc1 (centres undefined),16.8
20,Cn1c(CNCC2CCCN2c2cccnn2)nc2ccccc21 (centres undefined),-0.113
21,O=C(NC1CC1)[C@H]1CN(Cc2ccc3c(c2)OCO3)C[C@H]2OCC[C@@H]12,-23.3
22,Cc1ccoc1C(=O)N1C[C@@H](OCC2CCOCC2)[C@H]2OCCC[C@H]21,57.1
23,COc1ccccc1OC1(C(=O)O)CCN(c2nc(C)cnc2C)CC1,56.5

row,Structure (SMILES),INHIBITION [%]
1,N#Cc1c(F)cccc1N1CCN(C(=O)Nc2nncs2)CC1,-7.53
2,N#CCCCOc1cccnc1NC(=O)CC1CCCCC1,20.9
3,COc1ccccc1CN(Cc1cccnc1)CC1CCCO1 (centres undefined),42.6
4,O=C(C1CC1)N1CCC2(CC1)CNCc1ccccc12,74.8
5,COc1ncc(CN2CCC3(CCNC(=O)CC3)CC2)cn1,39.5
6,COc1cccc(CNC2CCSC2)c1OC (centres undefined),-7.85
7,COc1cc(C(=O)NS(=O)(=O)c2cncc(Br)c2)cc(OC)c1C,-4.68
8,CCc1ccccc1OC1CN(C(=O)c2ccnc(OC)c2)C1,61.1
9,O=C(c1ccco1)N1C[C@H]2CCCN(Cc3ccc(F)cc3)[C@H]2C1,29.4
10,COc1ccc(-c2c(C)nn3c(=N)c(C#N)n[nH]c23)cc1OC,85
11,COc1c(CNC2CCCc3ccccc32)c(C)nn1C (centres undefined),37.9
12,COC(=O)c1cccc(C(=O)N2CCN(C(=O)N(C)C)CC2(C)C)c1,68.6
13,O=C(c1cscn1)N1CCC2(CCCN(CCOc3ccccc3)C2)C1 (centres undefined),-31.9
14,CC(=O)N1CC(=O)N(c2cccnc2)CC12CCN(Cc1nccs1)C2 (centres undefined),-3.52
15,Cc1cc(C)c2ncn(CCC(C)O)c(=O)c2c1 (centres undefined),6.28
16,O=C(O)C1(Oc2ccc(Cl)cc2)CCN(C2CCOCC2)CC1,24.7
17,CC(O)(CNC(=O)c1cccnc1-n1cccn1)c1ccco1 (centres undefined),7.39
18,Cc1cc(NC(=O)CNCc2csc(-c3cnccn3)n2)ccc1Cl,52.2
19,CC(C)c1nn(C)c(N(C)C)c1CNCc1ccc2c(c1)OCO2,3.75
20,c1cncc(COCC2CN(Cc3cccnc3)Cc3ccnn3C2)c1 (centres undefined),-60.2
21,CCC1CNCc2cc3c(C)ccc(C)c3nc2O1 (centres undefined),21.7
22,COCC[C@]1(O)CCN(CC(=O)NCc2ccccc2C)C[C@H]1C,46.3
23,CNC(=O)[C@@H]1CCO[C@@H]2CCN(CCc3ccccc3)C[C@H]21,8.52
